Reference: PubChem BioAssay (EPA / NIEHS)
Records with an inconclusive call do not appear. The source made the active and inactive calls. How the source made its calls, unless noted: active means hit-call score of the fitted dose curve at least 0.9, where 1 is the maximum; inconclusive means response in the unintended direction; inactive means score below 0.9.

Experiments:
[1] = read-out: UDP glucuronosyltransferase (UGT1A6), UGT1A6 (gene 54578); assay: LTEA_HepaRG_UGT1A6: Life Technologies and Expression Analysis (LTEA) Assay for UDP glucuronosyltransferase (UGT1A6) using HepaRG (AID 2283539; active means hit-call score of the fitted dose curve at least 0.9, where 1 is the maximum; inactive means score below 0.9); conditions: mRNA level, 48 h; actives raise or lower the signal
Procedure, shortened: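 Endpoint is UGT1A6 transcript induction or loss in a human liver cell line, quantified by TaqMan qRT-PCR 48 h after dosing. Concentrations ran from 100 uM downward in half-log steps in 0.5% DMSO; activity was fitted in both directions versus vehicle.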

[2] = LTEA_HepaRG_LDH_cytotoxicity: Cytotoxicity Assessment in the Life Technologies and Expression Analysis (LTEA) Assay (AID 2283563);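 on AC50: LDH activity released into spent culture medium as a marker of cell death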
Procedure, shortened: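 Human HepaRG hepatic cells are treated with test chemicals for 48 h at up to 100 uM in 0.5% DMSO. Cytotoxicity is scored from medium LDH against the vehicle control.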

[3] = ATG_XTT_Cytotoxicity: Cytotoxicity Assessment in the Attagene TRANS-FACTORIAL HepG2 Assay (AID 2283584)
Procedure, shortened: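 Transfect HepG2 with GAL4-UAS reporter units, dose compound, incubate 24 h, then measure viable cell number by XTT. Fit concentration response against DMSO baseline.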

[4] = TOX21_p53_BLA_p2_viability: Viability Assessment in the Tox21 HCT-116 p53 Agonism Beta-lactamase Assay, Phase 2 (AID 2283591);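 further: actives lower the ATP signal meaning cytotoxicity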
Procedure, shortened: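 Cytotoxicity readout: CellTiter-Glo ATP luminescence, 30 min at room temperature, after the beta-lactamase read. Cells were HCT116 exposed 16 h at 37C to compounds pin-transferred at 217-fold dilution from DMSO stocks.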

[5] = target: Cellular tumor antigen p53 (Homo sapiens) (UniProt P04637); assay: TOX21_p53_BLA_p2_ratio: Tox21 HCT-116 p53 Agonism Beta-lactamase Assay, Ratio, Phase 2 (AID 2283592)
Procedure, shortened: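 An inducible beta-lactamase reporter in HCT116 cells signals p53 pathway activation. After 16 h chemical exposure at 37C, cells load CCF4-AM substrate for 2 h at room temperature; activity is the cleaved/uncleaved emission ratio relative to DMSO.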

[6] = TOX21_p53_BLA_p4_viability: Viability Assessment in the Tox21 HCT-116 p53 Agonism Beta-lactamase Assay, Phase 4 (AID 2283597);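 further: hits lower the luminescence signal meaning cytotoxicity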
Procedure, shortened: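 Compound exposure of HCT116 cells lasts 16 h at 37C, 5% CO2, with DMSO stocks diluted 217-fold. Cellular ATP is then quantified by CellTiter-Glo luminescence after 30 min at room temperature.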

[7] = target: Cellular tumor antigen p53 (Homo sapiens) (UniProt P04637); assay: TOX21_p53_BLA_p5_ratio: Tox21 HCT-116 p53 Agonism Beta-lactamase Assay, Ratio, Phase 5 (AID 2283599)
Procedure, shortened: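 Beta-lactamase reporter ratio (blue 460 nm over green 530 nm, 405 nm excitation) after 2 h CCF4-AM loading, in HCT-116 cells exposed 16 h at 37 C to compounds pinned at 217-fold dilution. Increases relative to DMSO baseline scored.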

[8] = TOX21_p53_BLA_p5_viability: Viability Assessment in the Tox21 HCT-116 p53 Agonism Beta-lactamase Assay, Phase 5 (AID 2283600)
Procedure, shortened: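 Counter-readout for cytotoxicity: ATP-dependent luminescence from CellTiter-Glo, read in the beta-lactamase wells after 30 min at RT, following a 16 h compound exposure at 37C.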

[9] = Tanguay_ZF_120hpf_MORT_legacy: (Legacy) Oregon State University Tanguay Lab 120 Hour Post-fertilization zebrafish Assay for Mortality (AID 2283633)
Procedure, shortened: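 Mortality endpoint from a multiplexed whole-embryo zebrafish screen. Dechorionated wild-type embryos received compound at 6 hpf and remained under static exposure at 28C until 120 hpf, with death noted as a present/absent call.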

[10] = Tanguay_ZF_120hpf_YSE_legacy: (Legacy) Oregon State University Tanguay Lab 120 Hour Post-fertilization zebrafish Assay for Yolk Sac Edema (AID 2283634);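 on AC50: actives raise the incidence of yolk sac edema above the DMSO baseline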
Procedure, shortened: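 Readout: presence or absence of yolk sac edema at 120 hpf, fitted upward against DMSO controls. Exposure ran statically from 6 hpf in dechorionated embryos kept at 28C.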

[11] = Tanguay_ZF_120hpf_AXIS_legacy: (Legacy) Oregon State University Tanguay Lab 120 Hour Post-fertilization zebrafish Assay for Body Axis Malformation (AID 2283635)
Procedure, shortened: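 Static 6–120 hpf chemical exposure of dechorionated wild-type 5D zebrafish, one per well at 28C; morphology endpoint scored binary at 120 hpf relative to DMSO control.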

[12] = Tanguay_ZF_120hpf_SNOU_legacy: (Legacy) Oregon State University Tanguay Lab 120 Hour Post-fertilization zebrafish Assay for Snout Malformation (AID 2283637)
Procedure, shortened: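 Snout malformation read as a yes/no call on brightfield images of 120 hpf larvae (Tropical 5D strain). Static exposure began at 6 hpf on dechorionated embryos in 0.64% DMSO, with gain of signal analysed versus DMSO controls.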

[13] = Tanguay_ZF_120hpf_OTIC_legacy: (Legacy) Oregon State University Tanguay Lab 120 Hour Post-fertilization zebrafish Assay for Otic Vesicle Malformation (AID 2283639)
Procedure, shortened: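 Tropical 5D wild-type zebrafish embryos statically exposed in 0.64% DMSO at 28C until 120 hpf; 5uM trimethyltin chloride as positive control. Otic vesicle malformation scored present/absent by brightfield; dead embryos not scored; gain fitted versus DMSO.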

[14] = Tanguay_ZF_120hpf_BRAI_legacy: (Legacy) Oregon State University Tanguay Lab 120 Hour Post-fertilization zebrafish Assay for Brain Malformation (AID 2283641)
Procedure, shortened: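 Brain malformation in Tropical 5D zebrafish was recorded as a binary endpoint after static compound exposure from early development to 120 hpf at 28C. Activity was analysed against DMSO as negative control.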

[15] = read-out: X-box binding protein 1 (XBP1), XBP1 (gene 7494); assay: LTEA_HepaRG_XBP1: Life Technologies and Expression Analysis (LTEA) Assay for X-box binding protein 1 (XBP1) using HepaRG (AID 2283540; active means hit-call score of the fitted dose curve at least 0.9, where 1 is the maximum; inactive means score below 0.9); conditions: mRNA level, 48 h; actives raise or lower the signal
Procedure, shortened: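 Human HepaRG monolayers receive test chemical for 48 h across an eight-point half-log series starting at 100 uM. XBP1 mRNA gain or loss is scored against DMSO by qRT-PCR.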

[16] = target: Cellular tumor antigen p53 (Homo sapiens) (UniProt P04637); assay: TOX21_p53_BLA_p3_ratio: Tox21 HCT-116 p53 Agonism Beta-lactamase Assay, Ratio, Phase 3 (AID 2283596)
Procedure, shortened: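 HCT116 p53-bla cells (4000/well) given compound in DMSO (217-fold dilution) after 5 h, incubated 16 h at 37C. CCF4-AM substrate 2 h at room temperature; 460/530 nm emission ratio, gain fitted against DMSO.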

[17] = Tanguay_ZF_120hpf_EYE_legacy: (Legacy) Oregon State University Tanguay Lab 120 Hour Post-fertilization zebrafish Assay for Eye Malformation (AID 2283636)
Procedure, shortened: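 Read-out is binary presence or absence of eye malformation, scored by brightfield microscopy at 120 hpf. Single larvae were exposed from 6 hpf in embryo medium containing 0.64% DMSO, with DMSO as baseline.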

[18] = Tanguay_ZF_120hpf_JAW_legacy: (Legacy) Oregon State University Tanguay Lab 120 Hour Post-fertilization zebrafish Assay for Jaw Malformation (AID 2283638)
Procedure, shortened: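 Static waterborne exposure of dechorionated wild-type (Tropical 5D) zebrafish from 6 to 120 hpf at 28C, 0.64% DMSO vehicle; 5uM trimethyltin chloride served as positive control. Jaw morphology recorded as binary at 120 hpf.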

[19] = target: Cellular tumor antigen p53 (Homo sapiens) (UniProt P04637); assay: TOX21_p53_BLA_p4_ratio: Tox21 HCT-116 p53 Agonism Beta-lactamase Assay, Ratio, Phase 4 (AID 2283601)
Procedure, shortened: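 Signal is the blue/green (460nm/530nm) ratio of cleaved versus uncleaved CCF4-AM substrate, read after 2 h substrate loading. Cells were HCT116 carrying the p53-responsive beta-lactamase reporter, dosed 16 h at 37C, 5% CO2; CellTiter-Glo measured in parallel.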

[20] = Tanguay_ZF_120hpf_PE_legacy: (Legacy) Oregon State University Tanguay Lab 120 Hour Post-fertilization zebrafish Assay for Pericardial Edema (AID 2283640)
Procedure, shortened: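 Read-out is the presence or absence of pericardial edema at 120 hpf under brightfield, with gain of signal fitted against DMSO controls. Larvae (5D wild-type) were statically exposed at 28C with 0.64% final DMSO.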

Measured: AC50

Sequence of Cellular tumor antigen p53 (Homo sapiens) (P04637 whole entry, looked up): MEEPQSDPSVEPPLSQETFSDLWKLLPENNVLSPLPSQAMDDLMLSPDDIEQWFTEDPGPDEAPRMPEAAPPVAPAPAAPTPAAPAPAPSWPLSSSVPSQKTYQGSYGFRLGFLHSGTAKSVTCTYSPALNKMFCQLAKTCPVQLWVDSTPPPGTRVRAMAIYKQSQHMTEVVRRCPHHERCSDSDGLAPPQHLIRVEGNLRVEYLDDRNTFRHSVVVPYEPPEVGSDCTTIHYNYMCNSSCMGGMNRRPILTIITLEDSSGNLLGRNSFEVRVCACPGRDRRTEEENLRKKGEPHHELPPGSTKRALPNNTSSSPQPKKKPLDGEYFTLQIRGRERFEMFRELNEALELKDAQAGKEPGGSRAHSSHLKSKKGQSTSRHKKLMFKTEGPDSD

CC1(C)C(=O)N(Cl)C(=O)N1Cl
not listed: [15] | [16] | [17] | [18] | [19] | [20]
inactive: all other assays above

OC(CCl)CCl
not listed: [19] | [20]
inactive: all other assays above

O=c1[nH]cnc2c1ncn2[C@H]1CC[C@@H](CO)O1
inactive: [1] | [15] | [2] | [3] | [9] | [10] | [11] | [17] | [12] | [13]

CCn1nc(C)c2c1C(=O)NCC(c1ccc(O)cc1)=N2
not listed: [3] | [6] | [8] | [10] | [15] | [18] | [20]
inactive: all other assays above

OCCNCCO
inactive: [1] | [2] | [3] | [9] | [10] | [11] | [17] | [12] | [18] | [13] | [14]

Cn1c(=O)c2[nH]cnc2n(C)c1=O
not listed: [4] | [14] | [15] | [20]
inactive: all other assays above

c1ccc2cc3ccccc3cc2c1
not listed: [3] | [14] | [15] | [18] | [20]
inactive: all other assays above

Cc1nccn1-c1ccc(Sc2cccc(C3(C(N)=O)CCOCC3)c2)cc1
inactive: [9] | [10] | [17] | [12] | [18] | [13] | [14]
active: [1] 19.1 µM | [2] 20.3 µM

OC[C@H]1O[C@@H]2O[C@H]3[C@H](O)[C@@H](O)[C@@H](O[C@H]4[C@H](O)[C@@H](O)[C@@H](O[C@H]5[C@H](O)[C@@H](O)[C@@H](O[C@H]6[C@H](O)[C@@H](O)[C@@H](O[C@H]7[C@H](O)[C@@H](O)[C@@H](O[C@H]1[C@H](O)[C@H]2O)O[C@@H]7CO)O[C@@H]6CO)O[C@@H]5CO)O[C@@H]4CO)O[C@@H]3CO
inactive: [1] | [2] | [3] | [9] | [10] | [11] | [17] | [12] | [13] | [14]

Cc1cccc(O)c1C
inactive: [3] | [4] | [16] | [7] | [8] | [19]

O=C(N[C@H](CO)[C@H](O)c1ccc([N+](=O)[O-])cc1)C(Cl)Cl
inactive: [3] | [4] | [5] | [16] | [6] | [7] | [8] | [19]

O=C(O)[C@H](O)[C@@H](O)C(=O)O
inactive: [1] | [2] | [9] | [10] | [11] | [12] | [13] | [14]

NC(=O)N1c2ccccc2C=Cc2ccccc21
inactive: [1] | [2] | [3] | [9] | [10] | [11] | [17] | [12] | [13] | [14]

CCCCCCCC1CCC(=O)O1 (configuration not stated)
inactive: [1] | [9] | [11] | [17]
active: [10] 25.9 µM | [12] 31.9 µM

CCCCCCCCCC
not listed: [3] | [15] | [20]
inactive: all other assays above

CCCCC(CC)C(=O)OCCOCCOCCOC(=O)C(CC)CCCC (configuration not stated)
not listed: [3] | [7] | [15] | [18]
inactive: all other assays above

CC(C)c1nnc2ccc(-c3ocnc3-c3cc(F)ccc3F)cn12
inactive: [2] | [4] | [6] | [7] | [9] | [10] | [17] | [12] | [13] | [14]
active: [1] 80.3 µM

OCC(CO)(CO)CO
inactive: [1] | [2] | [3] | [9] | [10] | [11] | [17] | [13] | [14]

O=C(NO)C1(NS(=O)(=O)c2ccc(Oc3ccc(F)cc3)cc2)CCOCC1
active: [1] 77.7 µM
inactive: [2] | [9] | [10] | [11] | [17] | [12] | [18] | [13] | [14]
